# Article PMC5540273 (PLoS ONE, 2017)
# Assays:
# Conditions in all cases: concentration: 1 μM, replicates: in singlicate; n = 1
# [1] = system: T1, DMPK2
# T1 construct: gene CDC42BPG
# [2] = system: DMPK
# [3] = system: T2, DRAK1
# T2 construct: gene STK17A
# [4] = system: T3, DRAK2
# T3 construct: gene STK17B
# [5] = system: DYRK1A
# [6] = system: DYRK1B
# [7] = system: DYRK2
# [8] = system: EGFR
# [9] = system: EIF2AK1
# [10] = system: EPHA1
# 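Further: KINOMEscan kinase panel screen.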
SMILES,%Inh [1] [%],%Inh [2] [%],%Inh [3] [%],%Inh [4] [%],%Inh [5] [%],%Inh [6] [%],%Inh [7] [%],%Inh [8] [%],%Inh [9] [%],%Inh [10] [%]
O=C(Nc1n[nH]c2nc(-c3ccco3)c(Br)cc12)C1CCN(Cc2ccccc2)C1.O=C(O)[C@H](O)[C@@H](O)C(=O)O (stereo not drawn) [SB-742034],0,0,11,13,22,0,32,1,33,0
COc1cccc(CNC(=O)NC2CCN(c3ccnc(Nc4ccc(F)cc4)n3)C2)c1 (stereo not drawn) [GSK1379723],0,0,0,0,39,5,4,21,0,12
CNc1nc(-c2ccc3c(N)n[nH]c3c2)cc(N2C[C@@H](C(=O)Nc3ccccc3)CC[C@H]2C)n1 [GSK2298859],13,0,97.6,80,15,0,10,31,0,14
Cc1ccc(NC(=O)Nc2ccccc2F)cc1-c1ccc(C(=O)Nc2ccncc2)cc1 [GSK1398477],16,3,1,0,26,8,17,24,0,0
Cc1ccc(NC(=O)Nc2ccc(Cl)cc2)cc1-c1ccc(C(=O)Nc2ccncc2)cc1 [GSK1398472],63,0,3,0,19,0,0,24,0,12
COc1ccc(Nc2nccc(N3CCC(NC(=O)c4cc5ccccc5s4)C3)n2)cc1 (stereo not drawn) [GSK1379738],7,0,0,0,15,0,0,0,0,17
Nc1ncnc2occ(-c3ccc4c(c3)CCN4C(=O)Cc3cc(F)ccc3F)c12 [GSK2645446],51,7,0,0,6,0,0,18,0,11
Cn1cncc1C(=O)NC1CCN(c2ccnc(Nc3ccc(F)cc3)n2)C1 (stereo not drawn) [GSK1379717],0,0,0,0,0,21,0,15,3,2
COc1cccc(NC(=O)Nc2ccc(C)c(-c3ccc(C(=O)Nc4ccncc4)cc3)c2)c1 [GSK1398474],5,0,0,9,9,43,22,17,7,20
COc1ccc(Nc2nccc(N3CCC(NC(=O)C(C)c4ccc(Cl)cc4)C3)n2)cc1 (stereo not drawn) [GSK1379735],0,0,8,0,12,0,3,14,77,0
Fc1ccc(-c2nc3n(c2-c2ccncc2)CCS3)cc1 [GI98581],82,16,0,0,15,13,24,32,0,8
COc1nccc(-c2c(-c3ccc(F)cc3)ncn2CCCN2CCOCC2)n1 [SB-282852],0,8,0,0,0,61,10,8,8,0
O=C(Nc1n[nH]c2cc(-c3ccsc3)ccc12)C1CC1 [SB-732932],0,0,17,0,0,12,28,0,0,3
Cc1ccc(NC(=O)Nc2ccc(Cl)c(C(F)(F)F)c2)cc1-c1ccc(C(=O)Nc2ccncc2)cc1 [GSK1398470],12,0,0,0,12,19,29,25,78,6
COc1ccc(CSc2nnc(-c3ccc4nccn4c3)o2)cc1C(F)(F)F,2,41,31,0,41,41,0,4,7,0
